# Shown is part of a subset that was picked to be rich in the strongest signals.
# Tests used:
# Experiment in all cases: glycan array binding signal (z-score within array); higher = stronger binding
# Settings in all cases: glycan notation: IUPAC condensed, linker removed
# [1] = system: Neu5Ac(a2-8)Neu5Ac(a2-3)Gal(b1-4)Glc
# Summary of the method: (§1)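 The binding signal is a Z-score computed within each array and averaged over linkers. Arrays of the same protein sequence at different concentrations or buffers were also averaged together. Data originate from 3228 arrays in the Consortium for Functional Glycomics database, kept only where the protein sequence was available.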
# [2] = system: Neu5Ac(a2-8)Neu5Ac(a2-8)Neu5Ac(a2-3)[GalNAc(b1-4)]Gal(b1-4)Glc
# Summary of the method: as §1
# [3] = system: Neu5Gc(a2-3)Gal(b1-3)[Fuc(a1-4)]GlcNAc
# Summary of the method: as §1
# [4] = system: Neu5Ac(a2-8)Neu5Ac(a2-3)[Gal(b1-3)GalNAc(b1-4)]Gal(b1-4)Glc
# Summary of the method: as §1
# [5] = system: Neu5Gc(a2-3)Gal(b1-3)GlcNAc
# Summary of the method: as §1
# [6] = system: Neu5Ac(a2-8)Neu5Ac(a2-8)Neu5Ac(a2-8)Neu5Ac(a2-8)Neu5Ac(a2-8)Neu5Ac(a2-8)Neu5Ac(a2-8)Neu5Ac
# Summary of the method: as §1
# [7] = system: Neu5Ac9Ac(a2-6)Gal(b1-4)GlcNAc
# Summary of the method: as §1
# [8] = system: Neu5Gc(a2-3)Gal(b1-4)GlcNAc
# Summary of the method: as §1
substance,measurement,setting,value
Actinohivin (Actinomycete K97),glycan array binding signal (z-score),[1],-0.163
same,glycan array binding signal (z-score),[2],-0.14
same,glycan array binding signal (z-score),[3],-0.168
AgI/II Vhelical-GFP (Streptococcus mutans),glycan array binding signal (z-score),[4],0.136
same,glycan array binding signal (z-score),[5],0.551
"SiiE (Salmonella typhimurium), A0A0H3NVH0",glycan array binding signal (z-score),[2],-0.437
"MIC3-MAR1b (Eimeria tenella), B6VCV4",glycan array binding signal (z-score),[6],-0.531
"MIC3-MAR5 (Eimeria tenella), B6VCV4",glycan array binding signal (z-score),[6],-0.75
"GspB (Streptococcus gordonii), Q939N5",glycan array binding signal (z-score),[7],2.97
LcI (Legionella pneumophila),glycan array binding signal (z-score),[7],0.198
"SpGH101 (Streptococcus pneumoniae), Q8DR60",glycan array binding signal (z-score),[8],-0.177
AgI/IIC123-GFP (Streptococcus mutans),glycan array binding signal (z-score),[8],-0.472

# Source: the supplement of paper PMC8728848
